# Results published in PMC8384837, “Expanding the binding specificity for RNA recognition by a PUF domain”.
# Key:
# Test in all cases: yeast three-hybrid, YBZ-1, SC-Leu-His + 0.5 mM 3-AT, 4 days
# Settings in all cases: tags: N-Gal4 AD-HA kept; label: inside an RPR1-promoter hybrid RNA with tandem MS2 sites; ssRNA
# [1] = target: PUM1 PUF domain R8-RFC (Homo sapiens, UniProt Q14671 828-1176, N1122R;Y1123F;Q1126C)
# Procedure, shortened: (§1)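 The interaction score is the log change in variant frequency from input to selection. Scores were computed in log2 with a pseudocount of 1 for absent variants, using Illumina sequencing of PCR-amplified repeat regions. The input came from four days on SC-Leu and the selection from four days on SC-Leu-His + 0.5 mM 3-AT. The cells were strain YBZ-1 (LexA–MS2 coat fusion, HIS3 reporter) co-expressing Pumilio-1 PUF domain libraries and matching RNA elements from a centromeric plasmid.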
# [2] = target: PUM1 PUF domain R1-KYI (Homo sapiens, UniProt Q14671 828-1176, S863K;R864Y;Q867I)
# Procedure, shortened: as §1
# [3] = target: PUM1 PUF domain R4-GRG (Homo sapiens, UniProt Q14671 828-1176, N971G;H972R;Q975G)
# Procedure, shortened: as §1
# [4] = target: PUM1 PUF domain R3-PWG (Homo sapiens, UniProt Q14671 828-1176, C935P;R936W;Q939G)
# Procedure, shortened: as §1
# [5] = target: PUM1 PUF domain R3-TRA (Homo sapiens, UniProt Q14671 828-1176, C935T;Q939A)
# Procedure, shortened: as §1
# [6] = target: PUM1 PUF domain R3-AWG (Homo sapiens, UniProt Q14671 828-1176, C935A;R936W;Q939G)
# Procedure, shortened: as §1
# [7] = target: PUM1 PUF domain R7-LNA (Homo sapiens, UniProt Q14671 828-1176, S1079L;E1083A)
# Procedure, shortened: as §1
# [8] = target: PUM1 PUF domain R7-GGR (Homo sapiens, UniProt Q14671 828-1176, S1079G;N1080G;E1083R)
# Procedure, shortened: as §1
# [9] = target: PUM1 PUF domain R8-NFV (Homo sapiens, UniProt Q14671 828-1176, Y1123F;Q1126V)
# Procedure, shortened: as §1
# [10] = target: T1, PUM1 PUF domain R6-GRQ (Homo sapiens, UniProt Q14671 828-1176, N1043G;Y1044R)
# T1 sequence: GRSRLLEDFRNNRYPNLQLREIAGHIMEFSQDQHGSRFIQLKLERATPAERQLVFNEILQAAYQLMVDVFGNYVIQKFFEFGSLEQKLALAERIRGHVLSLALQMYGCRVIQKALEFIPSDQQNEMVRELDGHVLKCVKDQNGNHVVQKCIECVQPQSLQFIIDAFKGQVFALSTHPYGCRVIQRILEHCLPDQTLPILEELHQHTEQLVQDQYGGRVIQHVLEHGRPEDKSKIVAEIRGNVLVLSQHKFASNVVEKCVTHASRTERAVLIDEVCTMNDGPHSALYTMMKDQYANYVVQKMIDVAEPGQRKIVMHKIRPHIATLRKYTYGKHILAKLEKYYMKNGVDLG
# Procedure, shortened: as §1
sequence,measurement,setting,value
GGCUAGAACUAGUGGAUCCCCCGGCGCCCGGCGGCUCGAGCCCGGGUAAGCGUAAAUAGUCUGCAUGCCGCCGGGCGCCAUGCCUGCAGGUCGACUCUAGAAAACAUG,binding signal,[1],5.87 log2 enrichment (interaction score)
GGCUAGAACUAGUGGAUCCCCCGGCGCCCGGCGGCUCGAGCCCGGGUAAGUGUAAAUCGUCUGCAUGCCGCCGGGCGCCAUGCCUGCAGGUCGACUCUAGAAAACAUG,binding signal,[2],4.65 log2 enrichment (interaction score)
GGCUAGAACUAGUGGAUCCCCCGGCGCCCGGCGGCUCGAGCCCGGGUAAGUGUAUAUAGUCUGCAUGCCGCCGGGCGCCAUGCCUGCAGGUCGACUCUAGAAAACAUG,binding signal,[3],2.09 log2 enrichment (interaction score)
GGCUAGAACUAGUGGAUCCCCCGGCGCCCGGCGGCUCGAGCCCGGGUAAGUGUAAGUAGUCUGCAUGCCGCCGGGCGCCAUGCCUGCAGGUCGACUCUAGAAAACAUG,binding signal,[4],2.38 log2 enrichment (interaction score)
same,binding signal,[5],0.89 log2 enrichment (interaction score)
same,binding signal,[6],0.66 log2 enrichment (interaction score)
GGCUAGAACUAGUGGAUCCCCCGGCGCCCGGCGGCUCGAGCCCGGGUAAGUGUACAUAGUCUGCAUGCCGCCGGGCGCCAUGCCUGCAGGUCGACUCUAGAAAACAUG,binding signal,[3],0.59 log2 enrichment (interaction score)
GGCUAGAACUAGUGGAUCCCCCGGCGCCCGGCGGCUCGAGCCCGGGUAAGUUUAAAUAGUCUGCAUGCCGCCGGGCGCCAUGCCUGCAGGUCGACUCUAGAAAACAUG,binding signal,[7],4.5 log2 enrichment (interaction score)
same,binding signal,[8],3.28 log2 enrichment (interaction score)
GGCUAGAACUAGUGGAUCCCCCGGCGCCCGGCGGCUCGAGCCCGGGUAAGUGUAAUUAGUCUGCAUGCCGCCGGGCGCCAUGCCUGCAGGUCGACUCUAGAAAACAUG,binding signal,[4],2.22 log2 enrichment (interaction score)
same,binding signal,[5],0.43 log2 enrichment (interaction score)
same,binding signal,[6],0.35 log2 enrichment (interaction score)
GGCUAGAACUAGUGGAUCCCCCGGCGCCCGGCGGCUCGAGCCCGGGUAAGUGUAAAUAGUCUGCAUGCCGCCGGGCGCCAUGCCUGCAGGUCGACUCUAGAAAACAUG,binding signal,[4],4.24 log2 enrichment (interaction score)
same,binding signal,[9],3.02 log2 enrichment (interaction score)
same,binding signal,[5],3.6 log2 enrichment (interaction score)
same,binding signal,[6],3.6 log2 enrichment (interaction score)
same,binding signal,[3],5.19 log2 enrichment (interaction score)
same,binding signal,[1],4.53 log2 enrichment (interaction score)
same,binding signal,[10],3.49 log2 enrichment (interaction score)
